Screening data as filed in PubChem BioAssay.
A selection: hits, their analogues and other compounds. The true share with any hit is near 6%.
D1 potentiator = human D1 dopamine receptor positive modulation; HEK293 TREx D1 cells, calcium flux, dopamine EC20 potentiation; potentiation, % at 10 µM; 360,000 tested, 0.036% active; AID 504651; in the data active means potentiation above about 30%
DRD3 agonist = D3 dopamine receptor (human) agonism; P35462; D3R DiscoveRx beta-arrestin cells, luminescence, 90 min; max activation, %; 410,000 tested, 0.58% active; AID 652048; in the data active means max activation above about 30%
Target sequence (P35462 whole entry, looked up): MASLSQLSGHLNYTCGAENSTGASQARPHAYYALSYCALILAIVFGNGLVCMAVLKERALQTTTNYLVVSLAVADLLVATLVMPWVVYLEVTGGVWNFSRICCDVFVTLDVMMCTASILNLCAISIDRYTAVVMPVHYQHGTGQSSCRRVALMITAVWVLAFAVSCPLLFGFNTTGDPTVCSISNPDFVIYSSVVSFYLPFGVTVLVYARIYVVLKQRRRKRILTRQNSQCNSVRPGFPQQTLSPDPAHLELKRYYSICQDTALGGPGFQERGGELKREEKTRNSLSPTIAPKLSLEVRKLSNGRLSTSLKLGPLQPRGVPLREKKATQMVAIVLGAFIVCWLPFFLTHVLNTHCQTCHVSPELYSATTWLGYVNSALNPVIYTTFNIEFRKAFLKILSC
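Agonist-mode cell screen: cells plated at 1500/well and incubated overnight at 37 °C, then exposed to library compounds for 90 min at 37 °C. Detection reagent was added for 30–60 min at room temperature, and luminescence was read.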
D1 antag = blocks dopamine activation of the human D1 receptor; 360,000 tested, 3.2% active; HEK293 TREx D1 cells, calcium flux, dopamine EC80; active compounds read low; activity change, negative = inhibition, % at 10 µM; in the data active means activity change below about -30%
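Tetracycline-induced HEK293 T-REx cells with force-coupled D1 receptor were loaded with a no-wash calcium dye. Compound was added after a 10 s baseline and read kinetically for 180 s; EC80 dopamine was then added and calcium flux followed another 180 s.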
DRD3 antagonist = D3 dopamine receptor (human) antagonism; P35462; D3R cells, DiscoveRx beta-arrestin luminescence, antagonist mode; active compounds read low; max response, negative = inhibition, %; 360,000 tested, 2.5% active; in the data active means max response below about -50%
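Cells plated overnight at 1500 cells/well, then exposed to library compounds with dopamine controls for 90 minutes at 37 degrees C. DiscoveRx reagent added for 30–60 minutes at room temperature; luminescence read, quantitative HTS format.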
D1 ag = activates the human D1 dopamine receptor. P21728. HEK293 T-REx D1 cells, calcium flux, agonist mode. activation, % at 2 µM. 360,000 tested, 1% active. AID 504660; in the data active means activation above about 30%
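Agonism was scored from calcium flux recorded over 180 s (1 read/s) after pintool compound addition, following a 10-cycle baseline. Cells were inducible force-coupled HEK293 TREx D1, plated overnight at 30 C and loaded with no-wash calcium dye.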
Numbers stand for hits; – = inactive; ? = inconclusive; · = no result shown; ! = repeats disagree.

SMILES	D1 potentiator	DRD3 agonist	D1 antag	DRD3 antagonist	D1 ag
COc1ccc(OC)c(C2CC(=O)Nc3c2c(=O)[nH]c2nc4ccccc4n32)c1 (centres undefined)	–	–	–	·	–
O=C(Cn1c(=O)n(-c2ccc(Cl)cc2)c(=O)c2sc3ccccc3c21)NC1CCCC1	–	–	–	·	–
CN1CCc2sc(NC(=O)Cc3ccccc3)c(C(=O)Nc3ccc(Cl)cc3)c2C1	–	·	-53	·	–
COc1cccc(/C=N/Nc2nc(Nc3ccc([N+](=O)[O-])cc3)nc(N3CCCC3)n2)c1O	–	–	–	-119	–
OCCN1CCOCCOc2ccccc2OCCOCC1	–	–	–	–	–
Cc1noc(NS(=O)(=O)c2ccc(NC(=O)CSc3n[nH]c(-c4ccccc4)n3)cc2)c1C	–	–	–	?	–
OC(CSc1ccccc1)CN1CCN(c2cccc(Cl)c2)CC1 (centres undefined)	·	–	·	-85	·
C(=N\n1cnnc1)/c1nc2ccccc2[nH]1	–	–	-34	–	–
CCCCCCc1cc2cc(S(=O)(=O)c3ccc(F)cc3)c(=O)oc2cc1O	–	49	–	–	–
CC1(C)CC(=O)C([N+](=O)[O-])=C(NCCCO)C1	–	–	–	–	–
COc1ccc(NC(=O)C2CC(c3c(F)cccc3Cl)=NO2)cc1 (centres undefined)	–	–	–	–	–
Cc1ccc(NC(=O)Cn2nnc3ccccc3c2=O)cc1C	–	–	-40	–	–
O=C(Nc1ccc([N+](=O)[O-])cc1)Nc1ccc(OC(F)F)c(Cl)c1	–	–	-49	–	–
O=C(CSc1ccc2nnc(CCNS(=O)(=O)c3ccccc3)n2n1)Nc1ccccc1C(F)(F)F	–	–	–	·	–
COC(=O)c1c(-c2ccc(OC)cc2)oc2ccc(-c3ccc(OC)nc3)cc12	–	40	–	–	–
CC(NC(=O)NC(=O)c1ccc(Cl)cc1)c1ccccc1 (centres undefined)	–	–	–	?	–
COCCNC(=O)/C(C#N)=C/c1ccc(N2CCOCC2)o1	–	–	–	–	–
Fc1ccc(NC(=S)NN2CCOCC2)cc1Cl	–	–	-32	–	–
O=Cc1ccc(N2CCCC2)c([N+](=O)[O-])c1	–	–	–	–	–
CC(C)Oc1ccc(CNC(=O)Cc2ccc(NC(=O)N3CCSc4ncccc43)cc2)cc1	–	–	–	·	–
COc1cc(NC(=O)c2nn(-c3ccc(F)cc3)c(=O)n(C)c2=O)cc(OC)c1OC	–	–	–	·	–
Cc1nc2c(c(C)c1CCC(=O)N1CCN(c3ccccc3)CC1)c(=O)n(C)c(=O)n2C	–	–	–	·	–
CN(Cc1ccccc1)Cc1ccccc1	·	–	·	·	·
Cn1c(=O)n(C)c2cc(N3CCOCC3)c(NC(=O)c3ccc(C(C)(C)C)cc3)cc21	–	–	–	·	–
COC(=O)c1ccc(NC(=O)CCS(=O)(=O)c2ccc(Br)s2)cc1	–	–	-52.0!	–	–
SMILES	D1 potentiator	DRD3 agonist	D1 antag	DRD3 antagonist	D1 ag
CC1(C)N=C(N)N=C(N)N1c1ccc(OCC(=O)Nc2ccccc2)c(Cl)c1	·	–	·	-62	·
COc1ccccc1N1CCN(C(=O)c2cccc(S(=O)(=O)N3CCCCCC3)c2)CC1	–	–	-42.5	–	–
Cc1ccc(S(=O)(=O)NC(=O)Nc2cc(C(C)(C)C)on2)cc1	–	–	-37	–	–
CCCOc1ccc(C2C(=O)N(C3CCCCCC3)CC(=O)N2CCCOCC)cc1OC (centres undefined)	–	–	–	·	–
CCCN1C(=O)/C(=C\C=C2/Sc3ccccc3N2CC)SC1=S	–	·	–	·	–
Clc1ccc2oc(-c3cccnc3)nc2c1	–	–	-37.1	–	–
Cc1onc(-c2ccccc2)c1C(=O)NC(=S)NNC(=O)c1ccccc1O	–	–	–	–	143
N#Cc1c(NC(=O)/C=C/c2ccco2)sc2c1CCCC2	–	–	–	-60	–
COc1ccc(N2CCN(C(=O)c3ccc(Cl)c(S(=O)(=O)N4CCCC4)c3)CC2)cc1	–	–	-34.3	–	–
COc1ccc(CNc2ncc(-c3ccc(F)cc3)n2C)cc1OC	–	–	-41	–	–
Cc1ccc(Cn2c(CN3CCC(C(=O)NCCc4ccccc4)CC3)cc3ccccc32)cc1	–	–	–	·	43.0
CSc1ccc(CNC(=O)C2CCN(c3nnc(-n4cccc4CNc4ccc(C)cc4)s3)CC2)cc1	–	–	–	·	–
COc1cccc(-c2cc(C(F)(F)F)nc(-n3nc(C)c(Br)c3C)n2)c1	–	–	–	·	–
COCCNc1nc(Oc2cccc3ccccc23)c2sccc2n1	·	54	·	–	·
COc1ccc(NC(=O)CN(C)C2CCCCC2)cc1Cl	–	–	-45	–	–
CCc1nnc(NC(=O)c2nc(Cl)ccc2Cl)s1	–	–	–	–	–
Cc1ccc(C(=O)NC(C)CCc2ccccc2)cc1[N+](=O)[O-] (centres undefined)	–	–	-62	–	–
COc1cc(NC(=O)N2CCC3(CC2)Nc2ccccc2-n2cccc23)cc(OC)c1OC	–	–	–	·	–
Cc1ccc(S(=O)(=O)N2CCN(CC3CC4C=CC3C4)CC2)cc1 (centres undefined)	–	–	–	–	–
CCc1c(C)nc2c(-c3ccccc3)c(C)[nH]n2c1=O	–	–	–	–	–
COc1ccccc1N1CCN(CCC(=O)Nc2ccc(F)cc2)CC1	–	–	–	-98	–
COc1ccc(-c2cc(C(=O)Oc3cccc(C)c3C)c3ccccc3n2)cc1	–	–	–	·	–
COc1ccc(NC(=O)Cn2c(=O)n(CCc3ccccc3)c(=O)c3c4c(sc32)CCCC4)cc1	–	–	–	·	–
COC(=O)c1cc2oc3ccccc3c2n1Cc1nc(-c2cccc(C)c2)oc1C	–	–	–	·	–
Cc1cccc(NC(=O)c2cc(S(=O)(=O)NCc3ccc4c(c3)OCO4)ccc2F)c1C	–	–	–	·	–
SMILES	D1 potentiator	DRD3 agonist	D1 antag	DRD3 antagonist	D1 ag
CCOC(=O)Cn1c(=N)n(Cc2ccc(C(C)(C)C)cc2)c2ccccc21	–	–	–	·	48
CCN(CCCC(=O)c1ccc(F)cc1)CCc1ccccc1	–	32	-36	–	–
CCOc1ccccc1NC(=O)CSc1nc2c(c(=O)[nH]1)CCC2	–	–	–	·	–
Nc1ncc(S(=O)(=O)Nc2ccc(F)cc2F)cn1	–	–	–	·	–
O=c1[nH]ncc2c3ccccc3n(Cc3ccccc3F)c12	·	–	·	-59.9	·
CCc1ccc(NC(=O)Cn2c(=O)n(CCCCC(=O)NCc3ccc4c(c3)OCO4)c(=O)c3ccccc32)cc1	–	–	–	·	–
COc1ccc(OC)c(NC(=O)c2cn(CC(C)C)c(=O)c3cc(OC)c(OC)cc23)c1	–	–	–	·	–
O=C(Nc1cccc(F)c1)Nc1cnccn1	–	–	-30.8	–	–
Cc1[nH]n(-c2ccccc2)c(=O)c1-c1ccccc1	–	–	–	?	–
